FUS suppressor = FUS proteinopathy suppression in yeast | S. cerevisiae FUS-expressing, growth rescue, OD600, 24 h | Potency, µM (top dose mostly 76.6 µM), usual class: activators | 390,000 tested, 0.24% active | AID 1347120; further: nearly all actives have a fitted effect of over 55% in size
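FUS-expressing yeast, raffinose-pregrown, induced in 2% galactose minimal medium at OD 0.005; compounds in a dilution series, 24hr at 30C. Growth restoration read as absorbance at 600 nm. CP55940 positive control, DMSO negative.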
TDP-43 yeast inh = rescues yeast growth from TDP-43 toxicity | TDP-43 expressing yeast growth rescue, BacTiter-Glo, 24 h | Potency, µM (highest dose often 46.1 µM), hits mostly activators | 410,000 tested, 1.8% active | AID 652104; further: nearly all actives have a fitted effect of over 50% in size
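Cell-based yeast growth screen: TDP-43 expression induced in galactose, inoculum OD600=0.02 after raffinose pregrowth to mid-log. Read-out BacTiter-Glo luminescence at 24 hr, 30 deg C; inhibition of toxicity seen as signal increase.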
aSyn rescue = rescues yeast growth from alpha-synuclein toxicity. 370,000 tested, 0.14% active. Potency, µM (titrated, usually from 46.1 µM), most hits filed as activators. Yeast expressing alpha-synuclein, growth rescue, BacTiter-Glo, 24 h. AID 652106; further: nearly all actives have a fitted effect of over 65% in size
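Rescue of yeast growth: cells expressing toxic alpha-synuclein, induced in galactose at OD600 0.02, incubated with compound 24 h at 30 C. ATP luminescence quantified growth; inhibitors of toxicity appear as activators.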
Abeta yeast res = compounds reversing amyloid beta toxicity in yeast; yeast expressing A-beta42, growth rescue, OD600, 48 h; response scale: 0% DMSO, 100% iron-clioquinol control; Potency, µM (top dose mostly 46.1 µM), most hits filed as activators; 410,000 tested, 0.063% active; AID 1347071; further: nearly all actives have a fitted effect of over 55% in size
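Growth rescue measured by 600 nm absorbance after 48 h yeast culture at 30 C with compound. Values normalized between DMSO and an equimolar ferric chloride plus clioquinol control.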
Of the large screens only hits and unclear results are named; the others gave an inactive call. Most compounds without a hit are left out; they make up all but 2.1% or so of the library. The call rests on the fitted dose curve; in most records, active means well fitted curve in the direction sought with a large enough effect; inconclusive means small, poorly fitted or top-dose-only effect, or another doubt; inactive means no such curve, though single readings can be large; an effect the other way counts as inactive or inconclusive.

O=[N+]([O-])c1ccc(O)c(NC(=S)Nc2ccccc2)c1	TDP-43 yeast inh 13µM
COc1ccc(-c2oc3c(c2C#CC2(O)CCCCC2)C(OC(C)=O)CCC3)cc1 (configuration not stated)	FUS suppressor inconclusive, TDP-43 yeast inh 20µM
CCOc1ccc2c(c1)c(=O)c(S(=O)(=O)c1ccc(CC)cc1)cn2Cc1cccc(Cl)c1	none (no result: aSyn rescue)
COc1cc(NC(=O)c2cc(C)on2)cc(C(=O)Nc2cccc(C(F)(F)F)c2)c1	TDP-43 yeast inh 12.6µM
COc1cccc(NC(=O)c2nc(S(C)(=O)=O)ncc2Cl)c1	TDP-43 yeast inh inconclusive
N#Cc1ccc(C2=CC(=O)C[C@H](c3ccc4c(c3)OCO4)C2)cc1	FUS suppressor inconclusive, TDP-43 yeast inh 18µM
CN(C)S(=O)(=O)c1ccc(NC(=O)CSc2nc3ccccc3n2-c2ccccc2)cc1	FUS suppressor 6.31µM
COc1ccc(-c2cc(C(F)(F)F)c3c(=O)n(-c4ccccc4)[nH]c3n2)cc1	TDP-43 yeast inh 8.91µM (no result: aSyn rescue)
COc1ccc(OC)c(C2=CC(=O)C[C@H](c3ccc4c(c3)OCO4)C2)c1	FUS suppressor inconclusive, TDP-43 yeast inh 25.1µM
O=C1C(Cl)=C(Nc2ccccc2O)C(=O)N1c1ccccc1	TDP-43 yeast inh 35µM
COc1ccc(S(=O)(=O)Nc2ccc3c(c2)C(=O)N([C@H](C)CO)C[C@H](C)[C@@H](CN(C)S(=O)(=O)c2ccccc2)O3)cc1	FUS suppressor inconclusive
COc1ccc(-c2cc(-c3ccccc3)nc(-c3ccc4c(c3)NC(=O)CO4)c2)cc1	TDP-43 yeast inh 13µM (no result: aSyn rescue)
Cc1ccc(NC(=S)N2CCC(c3ccc(C)cc3)C2)cc1 (configuration not stated)	TDP-43 yeast inh 17.8µM, Abeta yeast res inconclusive
CCCC[C@H]1C2CC(OC(=O)Nc3ccccc3C)C(C2)[C@H]2CCCCN21 (some centres not stated)	none (no result: TDP-43 yeast inh, aSyn rescue, Abeta yeast res)
CS(=O)(=O)N(Cc1nc(-c2ccc(F)cc2)no1)c1ccccc1Cl	TDP-43 yeast inh 22µM
Cc1ccc2scc(N3CCN(c4ccccc4)CC3)c(=O)c2c1	TDP-43 yeast inh inconclusive (no result: aSyn rescue)
COc1ccc([C@H]2CC(=O)C=C(c3cc(F)ccc3F)C2)cc1OC	TDP-43 yeast inh 22µM
Clc1ccc(CNc2ncnc3onc(-c4ccc(Cl)cc4)c23)cc1	FUS suppressor inconclusive, TDP-43 yeast inh 13µM (no result: aSyn rescue)
O=[N+]([O-])c1cccnc1N1CCC(c2cc(-c3ccc(Cl)cc3Cl)n[nH]2)CC1	FUS suppressor 25.1µM, TDP-43 yeast inh inconclusive, aSyn rescue inconclusive, Abeta yeast res inconclusive
CC1=C(C(=O)N(C(C)C)C(C)C)CC(CC(=O)NCc2cccc3ccccc23)C(=O)N1Cc1ccc(C(C)(C)C)cc1 (configuration not stated)	FUS suppressor 6.31µM, aSyn rescue inconclusive
Cc1ccc(-c2noc(CN(C3CCCCC3)S(=O)(=O)c3ccc(F)cc3)n2)cc1	none (no result: aSyn rescue)
CCc1nnc2c(N3CCN(c4cccc(C)c4)C(C)C3)nc3ccccc3n12 (configuration not stated)	none (no result: aSyn rescue)
COC(=O)c1ccc(CN2CC3CC(c4ccccc4)N4CCCC34C2=O)cc1 (configuration not stated)	none (no result: TDP-43 yeast inh, aSyn rescue, Abeta yeast res)
O=C(CSc1nnc2scc(-c3ccc(Cl)cc3)n12)Nc1ccc(F)cc1	none (no result: aSyn rescue)
Cc1ccc(NC(=O)COC(=O)c2c(-c3ccccc3)noc2C)cc1	none
O=C(Nc1nnc(S(=O)(=O)N2CCc3ccccc32)s1)c1cccc(Cl)c1	none (no result: aSyn rescue)
Cc1ccc(C(=O)OC(C)C(=O)Nc2ccc(Cl)cn2)s1 (configuration not stated)	TDP-43 yeast inh 14.1µM
Cc1ccc(CC(=O)NCc2nc(-c3cccc(C)c3)no2)cc1	TDP-43 yeast inh 17.8µM (no result: aSyn rescue)
Cc1ccc(C23CC4CC(CC(NC(=O)NN)(C4)C2)C3)cc1	TDP-43 yeast inh inconclusive (no result: Abeta yeast res)
CCc1ccc(OCC(=O)Nc2ncn[nH]2)c(Br)c1	none (no result: aSyn rescue)
CCn1c(SCC(=O)c2ccc(O)c(O)c2)nnc1-c1ccccc1	none
Cc1ccc(-c2nc(N)sc2-c2ccccc2)cc1C	TDP-43 yeast inh 15.8µM (no result: FUS suppressor)
CC1CCN(C(=O)CSc2ccc(-c3cccc([N+](=O)[O-])c3)nn2)CC1	TDP-43 yeast inh inconclusive
N#CCSc1nnc(Cc2cccs2)n1C1CCCCC1	TDP-43 yeast inh inconclusive
O=C(NCC1CCCO1)c1ccc(-c2ccccc2Cl)o1 (configuration not stated)	TDP-43 yeast inh 20µM
Cc1c(Cl)ccc2sc(N3CCN(C(=O)C(C)C)CC3)nc12	TDP-43 yeast inh 22.4µM (no result: aSyn rescue)
CCCN(CC(=O)Nc1cccc(Br)c1)CC(=O)Nc1ccc(F)c(F)c1F	TDP-43 yeast inh 14µM, aSyn rescue inconclusive
